Assay outcomes deposited in PubChem BioAssay by National Center for Advancing Translational Sciences (NCATS).
Only some compounds are listed: those with a hit (about 19% of all), similar ones and a draw of the others.
VP16 counter = counter-screen for ROR gamma inhibitors: Gal4-VP16 reporter; 3.5% of 310,000 active; Potency, µM (highest dose often 53.6 µM), most hits filed as inhibitors; Drosophila S2 Gal4-VP16 UAS-luciferase, luminescence, 20 h;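 also: Gal4-VP16 expression switched on by copper sulfate through the metallothionein promoter; nearly all actives have a fitted effect of over 50% in size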
RORg inh = ROR gamma (mouse) transcription inhibition. Drosophila S2 Gal4-RORgamma UAS-luciferase reporter, 20 h. Potency, µM (series often up to 53.6 µM), hits mostly inhibitors. 5.4% of 310,000 active. AID 2551; also: nearly all actives have a fitted effect of over 60% in size
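Schneider cells (Drosophila), stable Gal4 DBD–ROR gamma + UAS-luc; 1 hr cmpd preincubation; Cu2+ induction 700 uM final; 20 hr ambient; luminescence.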
TDP1 cell CPT = growth inhibition of DT40 Tdp1-/-;hTDP1 cells with camptothecin (screen for TDP1 inhibitors); Potency, µM (titrated, usually from 46.2 µM), hits mostly inhibitors; AID 686979; 12% of 420,000 active; chicken DT40 Tdp1-/-;hTDP1 cells + 20 nM CPT, ATP luminescence, 48 h; also: nearly all actives have a fitted effect of over 55% in size
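Chicken DT40 Tdp1-/- cells stably complemented with human TDP1 were seeded at 400 cells/well in medium containing 20 nM camptothecin, exposed to pin-transferred compounds, and grown at 37 °C for at least 48 hr. Viability was read as ATP luminescence.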
TDP1 inh = blocks human tyrosyl-DNA phosphodiesterase 1; recombinant TDP1, AlphaScreen DNA substrate cleavage; AID 485290; Potency, µM (doses to about 130 µM), usual class: inhibitors; Q9NUW8; 0.28% of 350,000 active; also: nearly all actives have a fitted effect of over 40% in size
Target sequence (Q9NUW8 whole entry, looked up): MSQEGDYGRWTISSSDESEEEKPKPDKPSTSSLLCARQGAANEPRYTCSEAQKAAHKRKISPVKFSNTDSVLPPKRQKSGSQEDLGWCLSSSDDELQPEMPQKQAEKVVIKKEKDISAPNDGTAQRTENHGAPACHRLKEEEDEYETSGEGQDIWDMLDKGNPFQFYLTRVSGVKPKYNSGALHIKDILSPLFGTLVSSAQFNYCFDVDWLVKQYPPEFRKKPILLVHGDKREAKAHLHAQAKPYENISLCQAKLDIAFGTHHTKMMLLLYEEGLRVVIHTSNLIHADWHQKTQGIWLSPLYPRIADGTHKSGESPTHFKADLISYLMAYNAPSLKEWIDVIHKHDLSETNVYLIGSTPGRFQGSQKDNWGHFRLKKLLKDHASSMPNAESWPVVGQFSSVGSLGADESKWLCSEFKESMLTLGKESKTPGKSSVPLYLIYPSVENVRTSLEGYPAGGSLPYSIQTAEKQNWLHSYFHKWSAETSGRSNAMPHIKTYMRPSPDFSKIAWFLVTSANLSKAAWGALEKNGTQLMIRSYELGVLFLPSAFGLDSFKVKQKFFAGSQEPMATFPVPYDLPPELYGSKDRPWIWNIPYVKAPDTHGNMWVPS
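Signal: AlphaScreen proximity between streptavidin donor and anti-FITC acceptor beads on intact substrate. Reaction: Tdp1 1 nM, substrate 15 nM final, 5 min RT after 15 min compound preincubation.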
TDP1 cell noCPT = qHTS for Inhibitors of human tyrosyl-DNA phosphodiesterase 1 (TDP1): qHTS in cells in absence of CPT | DT40 Tdp1-/- hTDP1 cells, no CPT, ATP luminescence, 48 h | Potency, µM (top dose mostly 46.2 µM), hits mostly inhibitors | 15% of 420,000 active | AID 686978, 2013; also: nearly all actives have a fitted effect of over 55% in size
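Camptothecin absent (DMSO only). Human TDP1-complemented DT40 knockout cells, 400 cells/well, 37 °C for minimum 48 hr; ATP measured via CellTiter-Glo, 30 min dark incubation, luminescence.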
Hits are given with their value; i = inactive; ? = inconclusive; nt = no result shown; [ ] = remark or other dose. Calls follow the shape of the dose curve; as a rule, active = well fitted curve in the direction sought with a large enough effect; inconclusive = small, poorly fitted or top-dose-only effect, or another doubt; inactive = no such curve, though single readings can be large; an effect the other way counts as inactive or inconclusive.

SMILES | VP16 counter | RORg inh | TDP1 cell CPT | TDP1 inh | TDP1 cell noCPT
CC(=O)NC1=NC(=O)C(C)S1 (stereo not given) | i | i | i | i | i
Cc1cccc(-n2c(C)nc3cc(C(=O)NCCC4=CCCCC4)ccc32)c1 | nt | nt | 14.6µM | i | ?
COc1ccc(-c2nc(CSc3nncn4c3cc3occc34)c(C)o2)cc1 | nt | nt | 16.4µM | i | 23.1µM
S=C(NCCNCc1ccccc1)NC1CCCCC1 | ? | 3.98µM | nt | i | nt
CCCCOc1ccc(OC(=O)c2cccnc2)cc1 | i | i | 21µM | i | 16µM
Cn1c(-c2ccc(Cl)cc2)cnc1N | ? | ? | i | i | i
COC(=O)C1=CN(c2ccc(N3CCOCC3)cc2)C(N)=C(C#N)C1c1ccc(-c2ccccc2)cc1 (stereo not given) | nt | nt | 7.3µM | nt | 5.8µM
COc1cc(C2/C(=C(\O)c3ccc4c(c3)OCCO4)C(=O)C(=O)N2Cc2ccco2)cc(OC)c1OC (stereo not given) | i | i | i | i | i
CCN(CC)CCCNC(=O)CNC(=O)c1nn(-c2ccc(OC)cc2)c(=O)c2ccccc12 | i | i | i | i | i
NC(N)=Nc1cc2ccccc2c2ccccc12 | i | i | nt | i | nt
CCCCCCCCCCS(=O)(=O)N/N=C/c1ccc(O)cc1 | ? | i | 16µM | i | ?
CC(=O)OC[C@H]1O[C@@H](n2ncc(=O)[nH]c2=O)[C@H](OC(C)=O)[C@@H]1OC(C)=O | i | i | ? | i | 10.6µM
COc1cc(/C=C/C(=O)OCC(=O)NCc2ccco2)ccc1OCC#N | i | i | i | i | i
CCC(=O)OCCNc1cc(Sc2nccn2C)c2nonc2c1[N+](=O)[O-] | 4µM | 4.5µM | 1µM | i | 2.3µM
O=C1CSC(=Nc2ccc(F)cc2)N1 | i | i | i | nt | i
Cc1ccc(NC(=O)CSCc2ccc(F)cc2)cc1 | i | i | i | i | ?
O=C(O)c1ccc(C(=O)Nc2cccc(NC(=O)C3CCCO3)c2)cc1 (stereo not given) | i | ? | ? | i | i
CCOC(=O)c1sc(=S)[nH]c1C | nt | nt | i | nt | ?
Cc1onc(-c2ccccc2Cl)c1C(=O)NCc1nc(-c2ccccc2)no1 | i | i | 9.2µM | i | 9.2µM
CCOc1cc(C2NC(=O)c3ccccc3O2)ccc1OC(C)C (stereo not given) | i | i | i | nt | i
CCCN(CCC)S(=O)(=O)c1ccc(C(=O)Nc2nnc(-c3cccc(OC)c3)o2)cc1 | 0.63µM | 0.4µM | 5.8µM | i | 5.2µM
O=C(CNC(=O)c1cccs1)N/N=C/c1c(F)cccc1Cl | i | i | i | i | i
O=C(COc1ccc(Br)cc1)N1CCN(c2ccc([N+](=O)[O-])c(N3CCCCC3)c2)CC1 | i | ? | ? | i | 21µM
COc1ccc(NC(=O)CN(C)S(=O)(=O)c2ccc3c(c2)CCCN3C(C)=O)cc1Cl | nt | nt | ? | i | 21µM
Cc1ccccc1C(=O)Nc1ccccc1N1CCCCC1 | i | ? | ? | i | 16µM
SMILES | VP16 counter | RORg inh | TDP1 cell CPT | TDP1 inh | TDP1 cell noCPT
O=C(O)c1ccccc1-c1nc2ccccc2c(=O)n1O | i | i | i | i | i
CCOc1cc(C(=O)Nc2ccc(NC(C)=O)cc2)ccc1OCC(=O)N1CCCCC1 | i | i | i | i | ?
O=C(COC(=O)c1cccnc1SCC(=O)NCc1ccccc1)NCc1ccccc1 | i | i | 23.1µM | i | ?
O=c1[nH]nc(-c2ccc(F)cc2)cc1Cc1cccs1 | i | i | i | i | i
OCCCn1c(C2CCCN2c2nc(-c3ccc(F)cc3)cs2)nc2cc(C(F)(F)F)ccc21 (stereo not given) | nt | nt | 8.2µM | nt | ?
COCC(=O)N(Cc1cc2cc(C)ccc2[nH]c1=O)c1cccc(C)c1C | i | i | i | nt | ?
O=C(NC(=S)NC1CCN(Cc2ccccc2)CC1)c1ccc(F)cc1 | 11µM | 7.1µM | ? | nt | 15µM
Cc1ccc(NC(=O)c2cn(CCC#N)nc2-c2cccs2)c([N+](=O)[O-])c1 | i | ? | ? | i | 12µM
CCOC(=O)c1cc(-c2ccccc2)n(CCCC(=O)Nc2cccc(C)c2C)c1C | nt | nt | 16µM | i | ?
Cc1ccc(Oc2ccc(C(=O)NCc3ccncc3)cc2)cc1 | ? | i | ? | i | 23.1µM
N#CCCn1c(=O)c(-c2ccccc2)nc2cnc(N3CCOCC3)nc21 | i | i | i | nt | i
CC(C)(C)N1C(=O)c2ccc(C(=O)Nc3ccc(-c4nc5ccccc5[nH]4)cc3)cc2C1=O | i | i | i | i | ?
CCOC(=O)N1CCN(C(=O)CN(c2cccc(Cl)c2C)S(=O)(=O)c2ccc(C)cc2)CC1 | nt | nt | 20.6µM | nt | ?
C=CCn1c(SCc2ccccc2Cl)nnc1-c1sc2nc(C)cc(C)c2c1N | i | i | ? | i | 23µM
CC(=O)Nc1ccc(C(=O)N2CCCCC2c2cc(C(=O)NCc3ccccc3)no2)cc1 (stereo not given) | nt | nt | i | nt | i
Cc1ccc(CN(C)C(=O)CCNC(=O)c2ccc(Cl)cc2)o1 | nt | nt | i | nt | ?
CC(=O)N1CCc2cc(S(=O)(=O)NCCC(=O)Nc3cccc(C)c3)ccc21 | i | i | i | i | i
COc1cccc(CNC(=O)Cn2ccc3cc(S(=O)(=O)N4CCCCCC4)ccc32)c1OC | i | i | ? | i | ?
Cc1cc(Nc2ccc(Cl)cc2)nc(NCc2ccccc2)n1 | ? | ? | 7.3µM | i | 8.2µM
O=S(=O)(Nc1cc(Cl)ccc1-n1cncn1)c1ccc(F)cc1 | nt | nt | ? | i | ?
CCC(NC(=O)C1CCCO1)c1ccccc1 (stereo not given) | i | i | i | 2.24µM | ?
O=C(O)/C(=C\c1ccccc1OC(F)F)Sc1nnc(-c2ccc(F)cc2)o1 | i | i | 21µM | i | ?
Cc1ccc(NC(=S)N2CCN(c3ccccn3)CC2)cc1C | 12.6µM | ? | i | i | i
COn1c(C)c(C(C)=O)c2c3nonc3ccc21 | i | i | i | i | i
COc1ccc(NC(=O)c2ccc(-c3ccc(C(C)=O)cc3)o2)cn1 | nt | nt | ? | i | ?
COc1ccc(-c2coc3cc(OC(C)=O)ccc3c2=S)cc1 | nt | nt | 26µM | nt | ?
CCOC(=O)N1CCN(C(=O)CN(c2ccccc2OC)S(=O)(=O)c2ccc(OC)cc2)CC1 | i | i | i | i | i
Cc1cc(C)n(-c2nc(NCCCO)c3c4c(sc3n2)CCCC4)n1 | 2.8µM | 1.6µM | 5.8µM | i | 4.1µM
